Assay outcomes: PubChem BioAssay, National Center for Advancing Translational Sciences (NCATS)
This excerpt belongs to a sample that is enriched for hits.
Pf Dd2 growth: inhibitors of Plasmodium falciparum Dd2 growth. P. falciparum Dd2 growth, SYBR Green, 72 h. Potency, µM (series often up to 28.9 µM), actives largely listed as inhibitors. hit rate 4.3% among 120,000; active = well fitted inhibition curve with a large enough effect; also: nearly all actives have a fitted effect of over 65% in size
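Infected erythrocytes (Dd2, 0.3% parasitemia, 2.5% hematocrit final) are added to compound in RPMI-1640/Albumax II medium, grown 72 h at 37C in low oxygen, then lysed with saponin/Triton-X containing SYBR Green and read by fluorescence.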
Large screens that a line does not name were inactive.

CCOCCCNc1nc2cc(OC)c(OC)cc2c2nc(-c3ccccc3)nn12	Pf Dd2 growth 0.28µM
CC(C)C[C@H](NC(=O)Cn1nc2c(cc1=O)CCCCC2)C(=O)O	none
Cc1ncccc1C(=O)N1CCCC(c2nc(-c3ccccc3)no2)CCNC(=O)CC1 (centres undefined)	none
CCOc1ccc(NC(=O)NCCCN2CCN(c3ccc(F)cc3)CC2)cc1	none
CCOCCn1cc(C2CCN(S(=O)(=O)c3c(C)cc(C)cc3C)CC2)c2ccccc21	none
COC[C@H]1CCCN1Cc1cn(-c2ccccc2C)nc1-c1ccc(OC)c(F)c1	none
Cc1c(C(=O)OC2CCCCCC2)[nH]c2c1C(=O)CC(c1ccc(Cl)cc1)C2 (centres undefined)	none
CC(=O)N1CCc2cc(S(=O)(=O)CCC(=O)N3CCC(Cc4nncn4CC4CC4)CC3)ccc21	none
CCn1c(C2CCCN(C(=O)CN3C(=O)NC(=O)C3(C)C)C2)nn(C)c1=O (centres undefined)	none
COc1cc(C2CC(=O)c3c([nH]c(C(=O)OC4CCCC4)c3C)C2)cc(OC)c1OC (centres undefined)	Pf Dd2 growth 5.6µM
Cc1nnc(NC(=O)CSc2nnc3c(n2)[nH]c2ccccc23)s1	none
CCc1ccc(-n2c(-c3ccccc3)c(C)n3c4c(=O)n(C)c(=O)n(C)c4nc23)cc1	none
COc1ccc(-c2cc(C(=O)N3CCOCC3)c3c(C4CCCN4)nn(C)c3n2)cc1 (centres undefined)	none
CCC(C)NC(=O)C(NC(=O)c1ccc(C)cc1)C1CCN(C(=O)c2ccc(F)cc2)CC1 (centres undefined)	none
COc1ccc(CCNC(=O)CCCn2c(=O)c3ccccc3n(CC(=O)Nc3c(C)cc(C)cc3C)c2=O)cc1OC	none
Cc1nn(-c2ccc(C(F)(F)F)cc2)c(C)c1[C@@H]1C=C[C@@H](NC(=O)NC(C)C)C1	none
C=CCNS(=O)(=O)c1ccc(C(=O)NC(C)c2ncnn2CCC)cc1 (centres undefined)	none
COc1ccc(-c2nc3ccccc3n3c(-c4cccc(C)c4)c4c(=O)n(C)c(=O)n(C)c4c23)cc1OC	Pf Dd2 growth 11µM
CCc1ccccc1N(C)C(=O)C1CCCN(c2ncnc3c2nc2n3CCCCC2)C1 (centres undefined)	Pf Dd2 growth 7.94µM
COc1cc(-c2nc(-c3ccccc3)c(-c3ccc(Br)cc3)[nH]2)cc(OC)c1O	Pf Dd2 growth 1.4µM
O=C(c1ccco1)N1CCOc2ccc(CN3CCc4ccccc4C3)cc2C1	none
CS(=O)(=O)N1CCCC1C(=O)Nc1ccc(-c2cccc(F)c2)cc1 (centres undefined)	none
CC1(C)[C@H](Cc2cc(CO)on2)C[C@@H]1NS(=O)(=O)c1ccc(F)cc1	none
COc1ccc(N(CC(=O)NCc2ccc(F)cc2)S(=O)(=O)c2c(C)n[nH]c2C)cc1	none
CCOC(=O)CCNC(=O)N1CCC(N2C(=O)C3(CCCCC3)C2c2ccncc2)CC1 (centres undefined)	none
CC(C)Oc1ccccc1CN1CCC2(CC1)CC(O)CCO2 (centres undefined)	Pf Dd2 growth 5.01µM
c1ccc(Oc2nccn3c(-c4ccc(CNCc5ccn[nH]5)cc4)cnc23)cc1	none
COc1cccc(C(=O)N2C(C(=O)NCC(C)C)COC23CCN(C(=O)c2ccccc2F)CC3)c1 (centres undefined)	none
COc1ccccc1CN1CCCC(CN(CCN(C)C)C(=O)c2ccccc2OC)C1 (centres undefined)	none
CC(=O)N1CC2(CCCN(CC3CCCCC3)C2)Cc2ccccc21 (centres undefined)	Pf Dd2 growth 10µM
COc1ccc(F)c(C(=O)N2CCC3(CC2)[C@H](O)C[C@@H]3O)c1F	none
CCN1C(=O)C2(CCN(S(=O)(=O)c3ccc4c(c3)CCCC4)CC2)c2ccccc21	none
O=C1CCN(S(=O)(=O)c2ccccc2)CCCC(C(=O)NCc2ccc(F)cc2)CCN1 (centres undefined)	none
Cc1cccc(-c2noc([C@@H]3Cc4nc[nH]c4CN3C(=O)Nc3cccc(F)c3)n2)c1	Pf Dd2 growth 13µM
O=C1Nc2ccc(-c3ccccc3)cc2C(=O)N2CCN(C(=O)c3cccnc3)C[C@H]12	none
O=C(NCc1cccnc1)c1c(OCC2CC2)cc(=O)n2c1CCCCC2	none
O=C(c1cc(F)ccc1F)N1CCC(c2n[nH]c(=O)n2-c2ccccc2)CC1	none
CN(Cc1ccc(-c2ccccc2)cc1)C(=O)Nc1ccccc1	none
Cc1cccc2sc(N(Cc3cccnc3)C(=O)CCc3ccccc3)nc12	Pf Dd2 growth 4µM
O=C(C1CCCC1)N1CC2(CCN(CC3CC3)C2)Cc2ccccc21 (centres undefined)	Pf Dd2 growth 8.9µM
COc1cc(C2CC(=O)N(Cc3ccc(F)cc3)c3ccccc3S2)cc(OC)c1OC (centres undefined)	Pf Dd2 growth 1.12µM
CCCN1CCc2[nH]cnc2C12CCN(C(=O)C1COc3ccccc3O1)CC2 (centres undefined)	none
O=C(c1ccccn1)C1CCCN(c2ncncn2)C1 (centres undefined)	none
Oc1ccccc1CN(CCN1CCCCC1)CC1CCCN(C2CCCC2)C1 (centres undefined)	none
CN(Cc1ccccc1)Cc1nnc(C(=O)N2CCC[C@@H]2c2ccc(Br)cc2)n1Cc1ccccc1	none
CC(C)OCCCNC(=O)c1ccc2c(c1)N(Cc1c(F)cccc1Cl)C(=O)c1ccccc1S2	none
Clc1ccc(-c2noc3ncnc(N4CCCCC4)c23)cc1	none
O=C(NCCc1csc2nc(-c3ccc(F)cc3)nn12)c1cccc(C(F)(F)F)c1	none
O=C(NC1CCCCC1)N1CCC(OC2CCN(Cc3ccccc3)CC2)CC1	none
COc1ccccc1-c1nc2nccc(-c3cc4ccccc4o3)n2n1	none
Cc1ccccc1-c1cc(C(=O)NCc2cccnc2)c2c(c1)N(C)CCO2	none
COc1ccc(/C=C/C(=O)Nc2ccc3nc4c(c(Nc5ccc(OC)c(OC)c5)c3c2)CCCC4)cc1	Pf Dd2 growth 2.2µM
CC(C)C1CN(C(=O)CN(C)C2CCNCC2)CCC(=O)N1CC1CC1 (centres undefined)	none
COc1ccc(-c2cc3ccc(O)c(CN4CCOCC4)c3oc2=O)cc1OC	Pf Dd2 growth 10µM
COc1ccc(CNC(=O)C(=O)NCC(c2ccc3c(c2)OCO3)N2CCOCC2)cc1 (centres undefined)	none
COc1cc(NC(=O)Cn2c(C)cc3nc4n(c(=O)c32)CCC4)cc(OC)c1OC	none
COCCN1CCN(C[C@@H]2C=C(C)[C@H](Cc3nnc(-c4cccnc4)o3)C[C@H]2C(C)C)CC1	none
Cc1ccc2oc([C@H]3CCN(Cc4ccc(N(C)C)cc4)C3)nc2c1	none
COc1ccc(Cl)cc1-n1c(/C=C/c2cccc3ccccc23)nc2ccccc2c1=O	none
Cc1ccc(C2(O)CCN(c3cc(C(F)(F)F)ccn3)CC2)nc1	none
Cc1ccc(Cl)cc1NC(=O)Cn1c(C)cc2nc3n(c(=O)c21)CCC3	none
COCCN1C(=O)c2ccccc2C(C(=O)Nc2ccc(F)cc2)C12CCCCC2 (centres undefined)	none
COc1ccc(C(=O)N2CCCN(S(=O)(=O)c3ccccc3)CCC(=O)NCC2)cc1F	none
Cc1ccc(OCC(=O)N2CCC(c3noc(-c4ccncc4)n3)C2)cc1 (centres undefined)	none
C[C@@H]1CN(C(=O)CCN2CCCCCC2=O)C[C@]1(C)O	none
O=C(c1ccccc1)N1Cc2ccccc2CC2(CCN(CC3CCNC3)C2)C1 (centres undefined)	none
Cc1ccc(CN2CCC(Cc3nc(-c4cccnc4)n[nH]3)C2)cc1C (centres undefined)	none
CC(C)N1CCN(C(=O)CCC[C@@H]2[C@H]3CCCN4CCC[C@@H](CN2C(=O)c2ccccc2)[C@@H]34)CC1	none
CCN(C(=O)C(Cc1ccccc1)NS(=O)(=O)c1cccc2nsnc12)c1ccccc1 (centres undefined)	none
CCC(CC)C(=O)NC[C@H]1O[C@@H](CC(=O)NCc2ccc(F)cc2)[C@H](O)[C@@H]1O	none
COc1ccc2c(c1)-c1nc(NC(=O)c3cccc(Br)c3)sc1CC2	Pf Dd2 growth 10µM
